In ChEMBL document CHEMBL1157539, “Thousands of chemical starting points for antimalarial lead identification” (Nature, 2010):

Tests used:
Format in all cases: functional
Plasmodium falciparum [1] = assay: GSK_TCMDC: Inhibition of Plasmodium falciparum 3D7 in whole red blood cells, using parasite LDH activity as an index of growth. Test compounds present at 2uM
Plasmodium falciparum [2] = assay: GSK_TCMDC: Inhibition of Plasmodium falciparum Dd2 in whole red blood cells, using parasite LDH activity as an index of growth. Test compounds present at 2uM
HepG2 = assay: GSK_TCMDC: Percent inhibition of human HepG2 cell line. Test compounds present at 10uM.

Structure (SMILES) | Inhibition (Plasmodium falciparum [1]) | Inhibition (Plasmodium falciparum [2]) | Inhibition (HepG2)
Cc1cccc(CN2CCCN(Cc3ccc(C(=O)Nc4ccc(C)c(F)c4)cc3)CC2)c1.O=C(O)C(F)(F)F | 85% | 3% | 47%
O=C(O)C(F)(F)F.Oc1ccc(CCNc2nc(NCc3ccccc3-c3cccc(Cl)c3)nc(N3CCNCC3)n2)cc1 | 84% | 11% | 15%
CC(=O)Nc1ccc(C(=O)Nc2cccc(-c3cccc(-c4nc5cc(F)ccc5[nH]4)c3)c2)cn1 | 99% | 98% | 0%
COc1cc(NC(=O)c2c(-c3c(Cl)cccc3Cl)noc2C)c(OC)cc1Cl | 85% | 67% | 4%
COc1ccc2nccc([C@@H](O)CN3CCC(NC(=O)c4cc5c(Cl)cc(Cl)cc5[nH]4)CC3)c2c1 | 100% | 98% | 22%
Cc1cccc(C(=O)NC(NC(=S)Nc2cc(Cl)ccc2Cl)C(Cl)(Cl)Cl)c1 (stereo not drawn) | 94% | 61% | 0%
